# Bioassay records as filed in PubChem BioAssay.
# Bead autofluor: compound fluorescence in toxin protease inhibitor counterscreen; fluorescence intensity (test concentration not listed); AID 624483; compound autofluorescence counterscreen, microsphere flow cytometry; active compounds read high; hit rate 3.1% among 360,000; in the data active means fluorescence intensity above about 16000; inconclusive means no clear call, values can overlap the other calls
# Anthrax LF inh2: blocks Bacillus anthracis lethal factor protease | multiplex microsphere protease cleavage assay, LF | AID 588501 | inhibition, % at 10 µM | hit rate 0.12% among 360,000; further: plate controls were buffer without enzyme for full effect and enzyme alone for no effect
# Target sequence (P15917 whole entry, looked up): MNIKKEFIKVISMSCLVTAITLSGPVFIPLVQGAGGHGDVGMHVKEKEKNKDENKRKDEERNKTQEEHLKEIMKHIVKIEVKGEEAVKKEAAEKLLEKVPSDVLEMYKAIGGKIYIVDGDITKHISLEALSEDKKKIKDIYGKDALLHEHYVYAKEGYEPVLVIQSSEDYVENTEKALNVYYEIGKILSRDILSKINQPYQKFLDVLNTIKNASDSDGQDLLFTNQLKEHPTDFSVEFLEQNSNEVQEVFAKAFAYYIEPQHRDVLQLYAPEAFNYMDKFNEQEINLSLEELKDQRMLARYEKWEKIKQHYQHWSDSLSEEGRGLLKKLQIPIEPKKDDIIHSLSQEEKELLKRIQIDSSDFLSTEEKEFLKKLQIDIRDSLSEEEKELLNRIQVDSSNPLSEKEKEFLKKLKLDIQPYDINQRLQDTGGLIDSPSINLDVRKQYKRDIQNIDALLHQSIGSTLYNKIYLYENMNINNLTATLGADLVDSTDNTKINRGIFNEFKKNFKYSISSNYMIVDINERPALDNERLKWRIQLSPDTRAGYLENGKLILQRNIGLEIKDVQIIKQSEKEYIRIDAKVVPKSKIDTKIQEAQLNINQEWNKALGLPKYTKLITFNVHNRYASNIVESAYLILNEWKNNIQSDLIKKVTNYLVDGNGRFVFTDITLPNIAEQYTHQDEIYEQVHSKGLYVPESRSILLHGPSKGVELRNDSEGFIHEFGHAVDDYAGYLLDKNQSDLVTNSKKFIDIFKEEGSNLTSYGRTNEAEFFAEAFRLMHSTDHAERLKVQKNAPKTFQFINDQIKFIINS
# BoNT F protease: inhibitors of Botulinum neurotoxin F light chain protease. Multiplex microsphere protease cleavage assay, flow cytometry. inhibition, % at 10 µM. hit rate 0.22% among 360,000. AID 588497; in the data active means inhibition above about 35%, passing the limit was not always enough; inconclusive means no clear call, values can overlap the other calls; further: plate controls were buffer without enzyme for full effect and enzyme alone for no effect
# MazEF act: activators of E. coli MazEF toxin-antitoxin RNase | AID 504720 | FAM/BHQ RNA-DNA oligo cleavage fluorescence, 5 h | hit rate 0.32% among 350,000 | activation, % at 20 µM; in the data active means activation above about 50%
# VHR inh abs: blocks human VHR1 dual specificity phosphatase. recombinant VHR phosphatase, pNPP absorbance. inhibition, % at 13.3 µM. hit rate 0.52% among 290,000. AID 1654; in the data active means inhibition above about 50%
# BoNT-A LC inh2: BoNT A light chain protease inhibition; multiplex microsphere protease substrate cleavage, flow cytometry; inhibition, % at 10 µM; hit rate 0.17% among 360,000; further: plate controls were buffer without enzyme for full effect and enzyme alone for no effect
# Starred values were filed as active, the others as inactive; ? = inconclusive; / = no result shown. The list is not random: actives were taken first. Their share in the collection is about 4.1%. Unless noted, no stated cut-off is given here; in the data, active means inhibition above about 30%; inconclusive means no clear call, values can overlap the other calls; inactive means below that.
SMILES,Bead autofluor,Anthrax LF inh2,BoNT F protease,MazEF act,VHR inh abs,BoNT-A LC inh2
C=CCn1c(O)c(C(CC)=Nc2ccc(N(CC)CC)cc2)c(=O)[nH]c1=O,21974*,-3,1,3,0,1
O=C(CSc1nn(-c2ccccc2)c(=S)s1)NC(=O)NCc1ccco1,23530*,0,-1,-2,15,-2
CC(=O)N1CC=C2C(C#N)=C(N)C(C#N)(C#N)[C@H](c3ccoc3)[C@H]2C1,23512*,0,-1,12,-11,1
CCc1ccc(C2=NN(C(=O)OC)C(O)(C(F)(F)F)C2)cc1 (stereo not drawn),7911,2,-2,-2,52*,0
COc1ccc(C(=O)N[C@H](C(=O)NCCc2ccc3c(c2)OCCO3)C(C)C)cc1,7894,-3,-1,11,/,1
CC(=O)Nc1cccc(-n2nnc(SCC(=O)Nc3ccc(F)c(Cl)c3)n2)c1,16932*,-50,-294,6,5,-51
O=C(CCNC(=O)c1ccc(Br)o1)NCc1ccccn1,24852*,-4,-5,14,-10,-5
O=C(c1ccc(S(=O)(=O)N2CCOCC2)cc1)N1CCCc2ccccc21,17398*,2,-3,-5,7,-2
CCNc1nc(Oc2ccc(C(=O)OC)cc2)nc(SC)n1,22097*,-13,-1,0,8,0
O=C(CSc1nc2ccccc2[nH]1)NCCCn1ccnc1,16490*,0,1,0,-4,1
CCc1ccc(NC(=S)N(CCC(C)C)C2CCN(C(C)=O)CC2)cc1,3507,-2,0,-3,-16,-2
O=C(c1cccs1)N1CCCc2ccccc21,11369,-2,2,-12,12,0
CCOC(=O)N1CCN(C(=O)c2oc3ccc(S(=O)(=O)N4CCCCC4)cc3c2C)CC1,18639*,-10,7,3,13,4
COc1ccc(/C=C/c2cc(O)cc(OC3OC(CO)C(O)C(O)C3O)c2)cc1 (stereo not drawn),6368,7,4,-4,/,0
COc1cccc(C(=O)CN2CCC(NC(=O)NC3CCCCC3)CC2)c1,13711,-9,-12,7,-11,-5
Cc1nn2c(-c3ccncc3)nnc2c2ccccc12,2980,-4,-13,4,13,-1
Nc1cc(=O)[nH]c(SCC(=O)Nc2ccc(F)c(Cl)c2)n1,21150*,1,-6,0,12,-5
O=C(Nc1ccccn1)c1cc2ccccc2cc1O,4970,0,5,5,17,2
COc1ccc(OCCCC(=O)Nc2ccc3c(c2)OCO3)cc1,16175*,0,-2,2,19,0
CC(=O)c1cccc2c1OC(C)C(=O)N2Cc1ccc(Cl)cc1 (stereo not drawn),3657,1,-2,/,/,1
Cc1ccc2c(CN3CCN(CCO)CC3)cc(=O)oc2c1C,10459,3,7,-3,10,0
O=C(c1ccc(Br)o1)N(Cc1ccccc1)c1ccccn1,19550*,-1,6,6,-8,?
C=CCn1cnc2c(c1=O)c1nc3ccccc3nc1n2/N=C/c1cc(OC)c(OC)c(OC)c1,2687,2,-2,1,10,0
COc1ccc2nc(SCC(N)=O)[nH]c2c1,22930*,-1,-2,-4,0,?
CCCCCCCCNC(=O)CCNC(=O)c1ccc(C(C)(C)C)cc1,16679*,-4,-3,-1,6,-2
SMILES,Bead autofluor,Anthrax LF inh2,BoNT F protease,MazEF act,VHR inh abs,BoNT-A LC inh2
Cc1ccc(S(=O)(=O)N2CCN(C(=O)COC(=O)c3ccc(O)cc3)CC2)c(C)c1,/,/,/,7,/,/
CC12CC(NC(=O)N1c1cccc(C(=O)Nc3ncn[nH]3)c1)c1ccccc1O2 (stereo not drawn),3858,1,11,59*,-10,1
CCN1CCN(c2nc3ccccc3s2)CC1,20785*,1,0,-12,26,?
CCC(C)c1ccccc1NC(=O)COC(=O)c1ccc2[nH]c3c(c2c1)CCCC3 (stereo not drawn),1975,-3,-5,6,-4,-1
COc1cc(CN2CCN(c3cccc(Cl)c3)CC2)cc(OC)c1OC,25470*,-2,-7,-3,13,-6
CN1OC[C@@H]2CN(C(=O)c3cccc4ccccc34)[C@H](c3ccccc3Br)C[C@@H]21,5957,2,0,/,/,0
O=C(c1ccncc1)N1CCN(S(=O)(=O)c2cccc(F)c2)CC1,5073,1,-4,2,22,2
Cc1noc(NS(=O)(=O)c2ccc(NC(=O)c3cnc4n(c3=O)CCS4)cc2)c1C,21016*,-2,4,-8,30,3
COc1ccc(NC(=O)CSc2nnc(-c3ccccn3)n2-c2ccccc2)cc1OC,20651*,-5,6,-1,36,6
O=C(c1ccc(N2CCOCC2)c([N+](=O)[O-])c1)N1CCCCC1,5970,-5,0,1,31,-1
S=C1SCN(Cc2ccccn2)CN1Cc1ccco1,16488*,2,-3,-4,10,1
O=C(Nc1ccsc1C(=O)N1CCCCCC1)c1ccccc1,16715*,0,-2,-6,33,-1
CCC(Oc1ccc(C)c(C)c1)C(=O)O (stereo not drawn),16400*,4,-1,5,10,0
Cc1ccccc1-c1nc(CN2CCC(C(=O)NCc3cccs3)CC2)c(C)o1,4027,1,20,2,-13,4
CCOC(=O)N1CCN(C(=O)/C(=C/c2ccccc2OC)NC(=O)c2ccccc2)CC1,16214*,-3,-2,0,-8,?
CCC(C)NC(=O)CN1C(=O)c2cccc3cccc1c23 (stereo not drawn),3538,3,-7,-15,5,2
CCc1nc2ccc(C(=O)N3CCCC(C(N)=O)C3)cn2c1N(C=O)CC (stereo not drawn),3813,1,-8,/,/,0
O=S(=O)(c1ccc(F)cc1)N1CCN(S(=O)(=O)c2ccc3c(c2)OCCO3)CC1,4243,-2,-4,0,/,-1
COc1cc(/C=N/NC(=O)CC23CC4CC(CC(C4)C2)C3)cc(Br)c1OCC(=O)N(C)C,2097,0,-5,5,5,0
CN(C)c1ccc(-c2nn3c(-c4ccc(Cl)cc4)nnc3s2)cc1,/,/,/,-29,-2,/
O=C(Nc1ccon1)c1cc2ccccc2oc1=O,20901*,-2,-2,-10,19,-1
CCNc1ccc(Br)cc(C(=O)/C=C/c2ccc(Cl)cc2)c1=O,7902,26,6,-38,15,29
Cc1coc2cc3oc(=O)ccc3cc12,3896,-9,10,-20,9,-3
CCN1/C(=C2/SC(=S)N(NC(C)=O)C2=O)Sc2ccc(OC)cc21,4674,14,?,15,0,4
CC(C)CCNC(=O)c1cnn2c(C(F)(F)F)cc(-c3ccco3)nc12,19781*,-5,7,-3,19,7
Cc1c(/C=N/n2cnnc2)c2ccccc2n1CCOc1ccc(Cl)cc1,16355*,-5,-2,113*,34,0
CCOC(=O)Cc1c(C)nc2c(C#N)c[nH]n2c1=O,23050*,3,-2,-13,20,-1
Cc1cc2ccccc2n1CCNC(=O)c1ccc(S(=O)(=O)N2CCOCC2)cc1,1079,-100,-128,-2,-1,29
